From PubChem BioAssay AID1508600 (Functional Genomics Laboratory (NCATS/FGL), 2020)
Hit rate of the full screen: of about 53,000 sequences, about 3,700 (7%) were called active. The full list was thinned out, with actives kept by preference. Unmarked numbers belong to inactive results.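 How the source made its calls: active means gene knockdowns whose robust z-score for IL-1 alpha signal is at least 2 or at most -2, so actives lie on both sides; inactive means the rest.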

Assay: Components of the Cytosolic LPS Sensing Pathway: Gene Identification via Genome-wide siRNA Screen;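 further: robust z of the log signal after scaling to non-targeting control siRNA wells of the plate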
Conditions: RAW264.7 macrophages, IL-1a HTRF, actives lie on both sides, screened at 100 nM (by protocol), cells primed 5 h with Pam3CSK4 first
Outline: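 RAW264.7 mouse macrophages reverse-transfected with single siRNAs (100 nM final) for 48h, primed with Pam3CSK4 for 5 hours, then transfected with LipidA for 24 hour. Supernatant IL-1a read by HTRF; values normalized to negative-control median, log-transformed robust z-scores.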
For GGGACAAGUGGUUGAAACCTT against Prmt8, the z-score was -2.01 (active).
Work on GGGUUUUCGGGAGAUCUGUTT against Ltbp4 yielded a z-score of -0.44.
Work on GCGGCUCUUACGAGGUUUATT against Upk3a yielded a z-score of 0.024.
With GGUAACUGAUUGCUUAGAUTT against Smndc1 the z-score was 0.836.
In the case of GGAUGUGUCGGGAAAUGCUTT against Frmd5, the z-score is reported as -1.7.
With GCACGAAGGUCGUUAUUAUTT against Wls the z-score was -0.28.
With GGUUAUGAUCGGCAUCGCUTT against Fam24a the z-score was -1.46.
Work on GGAACUCAGUCAGGACCAATT against Hnf4aos yielded a z-score of 0.954.
Work on GGAGUAUAUCUCGUUUAUATT against Ube2e2 yielded a z-score of -0.221.
GGCAUACCGAAAGUUAGCCTT against Dnaja2 gave a z-score of -0.724.
GCAUCAUUAUCUUACCAACTT against Olfr826 gave a z-score of -0.994.
With CCGAGAUAUGAAUCAAAUUTT against Wars the z-score was 2.19 (active).
GGACCUGAUCUUCAGGUUUTT against Gpc5 gave a z-score of 1.73.
GGAGAUAAUUGGUUUACAGTT against Vmn1r23 gave a z-score of -0.647.
In the case of GGUCGUAAAAAUUGAAAUCTT against Lhcgr, the z-score is reported as 0.169.
In the case of CGGCUCGUUGAAGAACAAATT against Afap1, the z-score is reported as -1.32.
Work on CCAAUGCUUGUGAUAAGCCTT against Krt33a yielded a z-score of -0.105.
With GCUAGAUGCUAUGAAGCGATT against Ap3b1 the z-score was -0.406.
With GGACAUCAUUACAAAGAUGTT against Rgs6 the z-score was -0.608.
With GCCCUAUCUACGAUGAAAATT against Scamp2 the z-score was -0.197.
With CCAGGCCAAAUCUCACAAUTT against A730008H23Rik the z-score was -2.2 (active).
Sequence CCUUAUGAAUCCCGAGUACTT against Bmp6 has a z-score of -0.0506.
In the case of GGACACAGACAAUGAAAUGTT against Fetub, the z-score is reported as -2.35 (active).
Sequence GGUUGACUCUACAAAAUACTT against Muc5b has a z-score of -0.656.
For GGGCAUCAUGAAACUAUGUTT against Kbtbd4, the z-score was -2.59 (active).
In the case of GGCCUAUAGGUUGGGCUCUTT against Tonsl, the z-score is reported as -2.57 (active).
GGAUAUCAUAUUUUCUCAGTT against Fam71d gave a z-score of 0.0644.
For GGGACAAGUUGGAUUCUUGTT against Polr1e, the z-score was -0.96.
In the case of CCAUGAAAAACUUAGUGUGTT against Trim37, the z-score is reported as 0.682.
Work on CGACAUUUGUGUUAACCAUTT against Gprc5c yielded a z-score of -0.483.
GGCAACUGUGUUCUCACGATT against Ddx58 showed a z-score of -1.22.
Work on CGUAAGAUUGACUCUAGUATT against Prl6a1 yielded a z-score of 0.326.
Work on GCUACUCGCGUUUAAUUUUTT against Slc9a9 yielded a z-score of -0.238.
In the case of GCUUUGAUUUAUGAGGUCATT against Ttc30a1, the z-score is reported as 0.251.
AGUUAGCCUUGAGGAGAAUTT against Olfr1512 showed a z-score of 0.503.
GGAAGUUAUUGCCAGCGAGTT against Fbxo5 gave a z-score of -0.418.
Sequence GGGAACCAGCCAGUUCAAGTT against Ap1g2 has a z-score of 1.39.
GCCUUUUAGCUGUUCAGGATT against Nlrc5 gave a z-score of 1.83.
With GGACAAGUCGAAGAGUGAGTT against Ing1 the z-score was -2.26 (active).
GCAAAAUCUAGGGAUAAGATT against Trdv2-2 showed a z-score of 0.259.
In the case of CCACCUAUCAGGAUUCAACTT against Sf3b6, the z-score is reported as -3.37 (active).
GGUCACUCGGUUCACAAAATT against Bid showed a z-score of -0.731.
Sequence CCUCCAGGAUUAUCGUGAUTT against Dnajc6 has a z-score of -1.22.
Work on GCAAAAAGGCAGUAUUCUATT against Atp23 yielded a z-score of 0.449.
With GGAGAAGUCCAUACGGAUCTT against Gpr18 the z-score was 0.184.
In the case of GGUGGGAAGAGGAAUACACTT against Iffo1, the z-score is reported as 4.73 (active).
Work on GGUUAAAAAUGCCAUUAGATT against Olfr1233 yielded a z-score of 0.133.
With GGACAAGGCAACACAUACCTT against Csnk1a1 the z-score was 2.58 (active).
Work on CCUGAUACCCAAAGACUCATT against Dnaic1 yielded a z-score of -1.38.
In the case of CGGCAACUCAACAAGCUUATT against Cbfa2t3, the z-score is reported as 2.38 (active).
Sequence CGCAUACAUCAGGUCACUATT against Katnb1 has a z-score of -0.74.
GGAAAUAGAUUUUCAGCUCTT against Dnase2b gave a z-score of 0.138.
With GCGCGUCAUCUUCUGACUUTT against Mmgt2 the z-score was 1.45.
For “GCCUUUCUUCAGUGUUCACTT against Gm128”, the z-score was 0.498.
In the case of GGCUUCAGCUAUUGGGCAATT against Vsig1, the z-score is reported as 2.19 (active).
For GUGGACUUUUAGCAAUCAGTT against Olfr98, the z-score was -1.55.
In the case of GGACUAGCAAGGCAAGUGATT against Dnase2b, the z-score is reported as 1.32.
Sequence GGUCAUUAGUUAUUCCUACTT against Olfr600 has a z-score of -1.33.
Sequence GCUAACCAGUGAUCCUACATT against Olfr846 has a z-score of 0.471.
CCCAAGAAACUUCGCUUCCTT against Ehmt1 showed a z-score of -0.551.
In the case of GGAAGAUACUGUGGUUUAUTT against Agbl3, the z-score is reported as 2.29 (active).
Sequence GGACAUUAGCCAACACAUCTT against Scp2d1 has a z-score of 1.17.
Work on CGUGGAUAUCAGAAAGCAATT against Cfhr2 yielded a z-score of -0.487.
With GGAAACCCAGAGCAGCAGATT against Tdg the z-score was -1.01.
Sequence GGAAAGUUCCCAUGUUCUCTT against Mgat4f has a z-score of 1.33.
For GCUCGUGUCAGAACCGAUGTT against Rwdd3, the z-score was 2.39 (active).
GGAUAUGGUUAAAGCCAAATT against Zg16 gave a z-score of -0.172.
Work on GCACAAAUAAAGAUAAGAGTT against Uox yielded a z-score of -0.178.
Work on GGGUUCUGUGUAAAUGUAUTT against Gzma yielded a z-score of 0.203.
For GGACGAUUUAAGGAUUUUUTT against Dcun1d1, the z-score was -2.4 (active).
In the case of “ACUCAGUCAUUAAAGAGUGTT against G430095P16Rik”, the z-score is reported as 0.447.
With GGAGAAACCAGGAUCUAUUTT against Rnf14 the z-score was 2.22 (active).
GCCCAAAAAUACUGGAUAUTT against Atp6ap2 gave a z-score of -2.
Sequence CCCACAACUGCAAAUUGUGTT against Olfr782 has a z-score of -1.21.
UCUUACAAACUAGCUCUCCTT against Crabp2 showed a z-score of -0.777.
For GCCAGUGUGACAUUUGGUATT against Eed, the z-score was 0.651.
In the case of GGUCCUUAUCGCUUGGAUGTT against Vwa8, the z-score is reported as -0.202.
In the case of GGACAAGGUCUUUAAUGUUTT against Fbxo3, the z-score is reported as -0.263.
Sequence GCUGCGUCCUAUGAGUUUATT against Drg2 has a z-score of 1.72.
In the case of GCCGUGAUCGACUUGAAUATT against U2af1, the z-score is reported as 0.763.
For CGACCAGAGUGGAUACCUGTT against Ocm, the z-score was 1.98.
With GAGGGACUGUAAUGUUGACTT against Olfr560 the z-score was 0.0877.
For GGAAAGUUUUGGCGACUACTT against Fbxw19, the z-score was 0.25.
For GGAUCUUCCUCAUCACCCUTT against Ube4a, the z-score was 0.657.
With GCUUAAGUGUGAUACAGUGTT against Rars2 the z-score was 2.45 (active).
For GGACAUGCUCUAUAAGAAGTT against Pabpc5, the z-score was -0.642.
With GGCCAAAGUCGAAUCAUAUTT against Prmt2 the z-score was -0.252.
Sequence GUUACCUCUGUGUUGUACUTT against Olfr60 has a z-score of -0.148.
GCCUGAUAGUGCAGAAACATT against Rabl2 gave a z-score of -0.233.
GGCACUACCACAAGUAUAGTT against 1700073E17Rik showed a z-score of 0.0893.
In the case of GGACUGCUUUUUUUACUCATT against Mta2, the z-score is reported as -2.07 (active).
GGGAUGUGAUAGUUCAUAATT against Stil showed a z-score of -0.304.
Work on GCUAUUGAGUUAUCGUUGCTT against Stam2 yielded a z-score of 0.715.
In the case of GGUGCUAGUGUAUGAAUUATT against Nsun5, the z-score is reported as 2.39 (active).
GCAGCCUUCGUGAGUCUGUTT against Asb1 gave a z-score of -0.666.
With CCUUGAGCAAAUCACACAUTT against Stk32b the z-score was 3.94 (active).
In the case of GCCCAAGGUAACAACAAGCTT against Rtn4r, the z-score is reported as 1.28.
In the case of GGUAUUUUUCAUGGCUCUCTT against Olfr305, the z-score is reported as -0.0328.
For GGCUUUUAUAGCUAAGGUUTT against Spc25, the z-score was -2.18 (active).
GGAAACAAGAAGAACGAUGTT against Camk2a gave a z-score of 1.47.
Work on GCGGAAUUUGGUUUCUAUUTT against Etv2 yielded a z-score of -0.432.
Work on GGACUAGUCCUAAGAAGAGTT against Rbmxl2 yielded a z-score of -1.27.
Work on CCUGCACACCAAGUAUCUGTT against Ccl6 yielded a z-score of -0.252.
For GGCAUUGACAUCAUGUACUTT against Agxt, the z-score was 1.1.
Sequence GCUCAUACCUAUCUCAAGGTT against Tnfsf9 has a z-score of 0.365.
CCCAUCAGACUUUGACCGUTT against Lbh showed a z-score of -1.45.
GGACUGUGAUCAGGUUUGUTT against Elk3 showed a z-score of 0.695.
For CCCACGGAGGCAAUAAAUATT against Crygn, the z-score was -0.155.
